Data reported in PubChem BioAssay AID1508609 (The Scripps Research Institute Molecular Screening Center, 2020).
Out of some 6,700 compounds screened, fewer than 10 were called active.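 How the source made its calls: active means mean percent activation across replicates above the confirmation screen cutoff of 4.91%; inactive means the rest.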 Only a sample is shown.

biological target: G-protein coupled receptor 151 (Homo sapiens) (UniProt Q8TDV0); assay: GPR151 activators, triplicate retest, confirmation, cell-based, PathHunter beta-arrestin, luminescence (AID 1508609); settings: GPR151 PathHunter beta-arrestin cells, 90 min, at 11.2 µM, active compounds read high, % of EA-reagent control over plate median
Sequence (Q8TDV0 whole entry, looked up): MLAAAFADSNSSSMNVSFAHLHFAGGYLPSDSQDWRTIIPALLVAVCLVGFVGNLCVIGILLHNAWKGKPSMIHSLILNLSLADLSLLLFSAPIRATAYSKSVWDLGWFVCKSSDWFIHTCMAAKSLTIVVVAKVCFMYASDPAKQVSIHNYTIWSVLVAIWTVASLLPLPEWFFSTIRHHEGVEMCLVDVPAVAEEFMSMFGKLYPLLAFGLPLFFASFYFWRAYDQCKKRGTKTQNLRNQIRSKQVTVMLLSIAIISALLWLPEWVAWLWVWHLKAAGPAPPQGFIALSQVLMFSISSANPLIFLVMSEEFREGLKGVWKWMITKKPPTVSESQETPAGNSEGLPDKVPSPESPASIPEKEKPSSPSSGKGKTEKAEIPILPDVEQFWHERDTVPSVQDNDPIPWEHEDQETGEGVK

activation, inactive:
CC(=O)NC(CC(=O)O)c1ccc(F)cc1 (stereo unspecified) 0.27%
CC(=O)c1c(C)[nH]c(C(=O)N2CCN(c3ccc(Cl)cc3)CC2)c1C -0.42%
CC(=O)Oc1cccc(N2C(=O)C3C4c5ccccc5C(C)(c5ccccc54)C3C2=O)c1 (stereo unspecified) -0.54%
O=C(CC1C(=O)NCCN1Cc1ccc2ccccc2c1)NCCCn1cccn1 (stereo unspecified) 0.42%
CC(=O)Oc1cc2c(C(=O)NCCN3CCOCC3)c(C)oc2c2ccccc12 -0.37%
CCOc1ccc(NC(=O)COc2cccc(C)c2C)cc1 0.66%
Cc1cc2c(cc1S(=O)(=O)CCC(=O)Nc1ccccc1Cl)OCC(=O)N2 0.39%
O=C(CC12CC3CC(CC(C3)C1)C2)Nc1ccc2oc(=O)ccc2c1 -0.22%
CCOc1cc(C2C3=C(CCCC3=O)NC3=C2C(=O)CCC3)cc(Br)c1OCC 0.37%
COc1ccc([N+](=O)[O-])cc1NC(=O)C1CC(Cl)=CCC1C(=O)O (stereo unspecified) 0.92%
Brc1cnc(NC2CCCCC2)nc1 1.03%
COc1cc(-c2coc3cc(O[C@@H]4O[C@H](CO)[C@@H](O)[C@H](O)[C@H]4O)c(OC)c(O)c3c2=O)cc(O)c1OC -0.2%
COc1ccc(OC)c(S(=O)(=O)Oc2ccc(Cl)c3cccnc23)c1 0.21%
O=C(NCCO)c1cnc(NC2CCN(Cc3ccccc3)CC2)s1 0.92%
COc1ccc(C=O)cc1OCc1ccc(F)cc1 -0.07%
C=C(C)CSc1nc2sc3c(c2c(=O)n1-c1ccc(OC)cc1)CC(C)(C)OC3 0.13%
COC(=O)C1=CN(Cc2ccc(Cl)cc2)C=C(C(=O)OC)C1c1cc(OC)c(O)c(OC)c1 0.02%
Nc1nc(NC(=O)/C=C/c2ccc(F)cc2)nn1-c1ccccc1 0.79%
COCCNc1nc2nonc2nc1N(C)Cc1ccncc1C 1.1%
CC(C)N1CCc2c(sc(NC(=O)Cc3ccccc3)c2C#N)C1 0.16%
CC(C)c1ccc(CN[C@H]2C[C@H]3C(=O)N[C@@H](COCc4ccccc4)C(=O)N3C2)cc1 0.67%
CC(C)n1c(Nc2ccc3ncccc3c2)nc2c(NC3CC3)ncnc21 -0.12%
Cc1ccc(/C=C2/C(=O)NC(=O)N(c3ccccc3)C2=O)cc1[N+](=O)[O-] 0%
CN(C)c1cccc(Nc2cc(C(=O)Nc3ccc(N4CCOCC4)cc3)ccn2)c1 -1.31%
O=C(Nc1ccc(N2CCCC2=O)cc1)c1cncc(Br)c1 0.8%
COc1cc(Nc2ccnc(Nc3ccc(N4CCOCC4)cc3)n2)cc(OC)c1OC 3.41%
COc1ccc(COC(=O)NNC(=O)c2cccc(Cl)c2)cc1 -0.17%
CCOC(=O)C(C(=O)c1ccccc1)C1(O)C(=O)c2ccccc2C1=O (stereo unspecified) -0.37%
CCC(CC)C(=O)N1CCN(Cc2nc3sc(C)c(C)c3c(=O)[nH]2)CC1 0.36%
CCC(=O)Nc1cc(C(=O)O)ccc1C 0.34%
CCOC(=O)c1[nH]c2ccc(OC)cc2c1NC(=O)CN(C)C 0.64%
COc1ccc(C2=NN(C(=O)c3cc(OC)c(OC)c(OC)c3)C(c3ccc(Cl)cc3)C2)cc1OC (stereo unspecified) 0.2%
Cc1ccc(N2C(=O)CC(NCCN3CCOCC3)C2=O)cc1 (stereo unspecified) 0.27%
c1cncc(Nc2nc(NC3CC3)c3ncn(C4CCCCC4)c3n2)c1 -0.06%
CCCCOC(=O)C1=C(C)NC2=C(C(=O)CCC2)C1c1cccc([N+](=O)[O-])c1 (stereo unspecified) -0.99%
CC(=O)Nc1ccc(NC(=O)c2ccc3nc(Br)sc3c2)cc1 -0.12%
O=C(COc1ccc([N+](=O)[O-])cc1)Nc1ccc2oc(-c3cccc(F)c3)nc2c1 0.23%
COCC(=O)Nc1c(I)c(C(=O)NCC(O)CO)c(I)c(C(=O)N(C)CC(O)CO)c1I (stereo unspecified) -0.27%
CCN(CC)C(=O)C1CCCN(c2ncc(C)c(NCc3cccc(C(F)(F)F)c3)n2)C1 (stereo unspecified) 1.13%
COc1ccc2nc(/C(C#N)=C\c3cc4c(cc3OC)OCO4)[nH]c2c1 0.91%
Cc1cc(Nc2ccc(F)cc2)n2cnnc2n1 1.15%
CN(Cc1ccccc1)C(=O)c1nc2ccc(-c3cn[nH]c3)cc2s1 0.57%
O=C(/C=C/c1ccccc1)c1ccccc1O -0.11%
COC(=O)Cn1ncc2c3ccccc3n(Cc3cccc(Cl)c3)c2c1=O 0.15%
COc1ccc(CCNC(=S)NCc2cc(C)n(C)n2)cc1OC -0.26%
O=C1/C(=C\c2ccccc2)C(N2CCOCC2)=NN1c1ccc([N+](=O)[O-])cc1 0.23%
CC12CCC(C(=O)NC3CCCCC3)(OC1=O)C2(C)C (stereo unspecified) 0.51%
CN(Cc1nc(-c2ccc3c(c2)OCO3)no1)C1CCCc2ccccc21 (stereo unspecified) 0.68%
COc1ccc(-c2noc(-c3ccccc3Cl)n2)cc1 -0.15%
Cc1ccc2c(c1)N(CC(=O)N1CCC(C)CC1)C(=O)c1cccnc1O2 0.11%
CC(/C=N\NC(=O)CSc1nc(C)cc(C)n1)=C\c1ccccc1 -1.7%
